Experimental data: ChEMBL document CHEMBL4513149, “CO-ADD screening of MMV (CH) - MMV compounds” (2021)
Measured potencies and affinities stand elsewhere.

test system: Candida albicans; details: 20 µM

Row | Structure (SMILES) | Inhibition
1 | Clc1ccc(CCNc2cc(-c3ccccc3)nc3ncnn23)cc1 | 16.3%
2 | Cc1nn(C(=O)Nc2cccc(C(F)(F)F)c2)c(C)c1Sc1ncccn1 | 2.23%
3 | CC(C)n1nc(-c2cc3c(Cl)cccc3[nH]2)c2c(N)ncnc21 | 5.11%
4 | O=C(NCCc1c[nH]c2ccccc12)c1cc2ccccc2oc1=O | 4.19%
5 | O=C(c1cc2ccccc2o1)N1CCN(Cc2ccc3c(c2)OCO3)CC1 | -0.54%
6 | C[C@H](c1ccc2c(c1)CCCC2)N(C)c1ncc2c(N)nc(N)nc2n1 | 3.88%
7 | COc1ccc(-c2nnc3ccc(-c4cccc(C(C)C)c4)cn23)cc1OC | 15%
8 | NC(=O)c1cc(-c2ccsc2)ccc1OCCOc1ccccc1 | 1.34%
9 | N#Cc1nc(-c2ccccc2)oc1S(=O)(=O)c1ccc(Cl)cc1 | 3.69%
10 | CC1CCCCN1C(=O)NCCc1coc(-c2ccc(F)cc2)n1 (stereo unspecified) | 3.66%
11 | COc1cccn2c(C(=O)N3CCCCC3)c(C(F)(F)F)nc12 | 1.9%
12 | FC(F)(F)c1cc(NCCc2ccccc2)nc(-c2ccccn2)n1 | 1.73%
13 | CCOc1ccccc1C(=O)Nc1cccc(-c2nc3ncccn3c2C)c1 | 6.34%
14 | CCOc1ccc2cc(-c3nn(CC4CCN(C)CC4)c4ncnc(N)c34)ccc2c1.Cl | 4.38%
15 | O=C(NCc1cc(Cl)cc(Cl)c1)c1c(C(F)(F)F)nc2ccccn12 | 8.03%
16 | O=S(=O)(c1ccc(Cl)cc1)N1CCN(C(=S)NCc2ccco2)CC1 | 4.22%
17 | CC(C)C(Oc1cccc2ccccc12)C(=O)O (stereo unspecified) | 8.4%
18 | O=C(NC1CC1)c1ccc(N2CCOc3ccc(Cl)cc32)s1 | 6.64%

Row | Structure (SMILES) | Inhibition
19 | COc1ccc(CN2CCOc3ccc(C(C)(O)CN(C)C)cc3C2)cc1C (stereo unspecified) | 4.72%
20 | CCC(NC(=O)c1ccccc1NC(=O)c1ccc(C)cc1)C(=O)OC (stereo unspecified) | 4.2%
21 | Cc1cc(Cl)c(S(=O)(=O)N2CCCC2)cc1OCC(=O)NC1CCCCC1 | 9.11%
22 | COc1ccc(Cl)cc1NC(=O)CN(C)C(=O)c1cnn(-c2ccccc2)n1 | 6.95%
23 | CCCCc1ccc(C(=O)Nc2nccc3ccccc23)nc1 | 6.07%
24 | Cc1cc(Nc2ccc(C(F)(F)F)cc2)n2ccnc2n1 | 3.67%
25 | CCCCc1ccc(NC(=O)Nc2ccc(O[C@H]3CCCC[C@@H]3N(C)c3ccccc3)c(F)c2)cc1 | 1.16%
26 | CN1CCC(c2cc(-c3ccncc3)c(-c3ccc(F)cc3)[nH]2)CC1 | 0.45%
27 | c1ccc2c(c1)CN(CC1CC1)CC1(CCN(Cc3c[nH]c4cnccc34)CC1)O2 | 4.16%
28 | CC(Oc1ccccc1)C(=O)Nc1nc(-c2ccccn2)cs1 (stereo unspecified) | -0.26%
29 | Cc1noc(C)c1C(=O)N1CCCC(c2[nH]c3c(C)cccc3c2-c2ccncc2)C1 (stereo unspecified) | 4.29%
30 | COc1ccc(S(=O)(=O)Nc2ccc(CN3CCN(C(=O)c4cccc(C#N)c4)CC3)cc2)cc1 | 1.12%
31 | Nc1nccc2ccc(Oc3ccncc3)cc12 | 1.98%
32 | CC1=Nc2ccc(Cl)cc2C(O)(c2ccc(C)cc2)N1CCN1CCCCC1 (stereo unspecified) | 3.13%
33 | NCC(=O)N1CCn2c(nc(-c3ccccc3)c2Nc2ccc3c(c2)OCO3)C1 | 3.31%
34 | CCC(=O)Nc1ccccc1C(=O)Nc1ccccn1 | 3.37%
35 | O=C(NC1CCN(c2ccnc3ccccc23)C1)c1cccc(C(F)(F)F)c1 (stereo unspecified) | 3.54%
36 | CCc1nc2ccccc2n1CC(O)COc1cc(C)ccc1Cl (stereo unspecified) | 1.23%
